High-throughput results: PubChem BioAssay, several laboratories
Only some compounds are listed: those with a hit (about 5.1% of all), similar ones and a draw of the others.
TMEM16A inh: blocks the mouse calcium-activated chloride channel TMEM16A; Q8BHY3; HEK293 TMEM16A/YFP iodide influx fluorescence, ionomycin; normalized B-score (activity score, 25-100; higher = stronger inhibition) at 10 µM; actives 1.2% (n = 310,000);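 active = ratio plate-corrected score three or more library SD toward inhibition, starting fluorescence score within five deviations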;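 also: score derived from kinetic fluorescence span divided by baseline fluorescence per well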
Target sequence (Q8BHY3 whole entry, looked up): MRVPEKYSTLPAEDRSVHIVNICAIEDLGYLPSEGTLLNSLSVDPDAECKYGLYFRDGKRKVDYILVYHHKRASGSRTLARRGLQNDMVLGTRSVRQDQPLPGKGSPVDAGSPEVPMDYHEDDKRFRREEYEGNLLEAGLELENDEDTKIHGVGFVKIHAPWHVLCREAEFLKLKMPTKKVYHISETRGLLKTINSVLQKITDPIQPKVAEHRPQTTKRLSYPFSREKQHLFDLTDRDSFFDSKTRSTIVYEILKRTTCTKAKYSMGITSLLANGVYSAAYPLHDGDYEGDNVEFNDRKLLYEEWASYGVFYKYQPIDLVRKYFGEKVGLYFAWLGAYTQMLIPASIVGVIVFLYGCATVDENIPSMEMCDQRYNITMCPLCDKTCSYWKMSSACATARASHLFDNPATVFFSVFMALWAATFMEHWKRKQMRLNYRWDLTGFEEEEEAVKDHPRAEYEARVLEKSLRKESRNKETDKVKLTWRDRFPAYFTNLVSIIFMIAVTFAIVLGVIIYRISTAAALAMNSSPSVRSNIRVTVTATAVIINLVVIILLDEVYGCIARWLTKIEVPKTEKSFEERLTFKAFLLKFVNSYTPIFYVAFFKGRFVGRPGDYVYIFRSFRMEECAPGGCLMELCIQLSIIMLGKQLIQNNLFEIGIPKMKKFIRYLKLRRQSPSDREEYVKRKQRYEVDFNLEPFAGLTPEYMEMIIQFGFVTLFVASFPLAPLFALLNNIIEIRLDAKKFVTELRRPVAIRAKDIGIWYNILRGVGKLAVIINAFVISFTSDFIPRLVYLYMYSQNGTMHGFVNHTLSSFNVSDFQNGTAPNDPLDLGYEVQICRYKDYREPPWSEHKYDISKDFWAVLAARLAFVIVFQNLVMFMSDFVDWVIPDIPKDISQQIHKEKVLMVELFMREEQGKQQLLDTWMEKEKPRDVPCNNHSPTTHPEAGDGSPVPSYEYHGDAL
GRIN3A LBD mod: NR3A (human) ligand-binding domain modulation; actives 2.5% (n = 340,000); NR3A LBD differential scanning fluorimetry, Tm shift; 0% = protein alone, 100% = glycine-bound protein; Tm shift relative to glycine control, % at 25 µM;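 active = melting temperature shift of at least 10% of the positive control shift, at one fixed dose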
MPTP block: permeability transition pore inhibition. actives 1.4% (n = 360,000). isolated mouse mitochondria, Ca2+ swelling absorbance, 30 min. inhibition, % at 10 µM. AID 602449;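 active = inhibition of 50% or more, scaled per plate between neutral and stimulator controls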;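 also: 0% = DMSO wells given calcium and 100% = 1 mM EGTA wells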
CRFR2-BP antag: antagonists of CRF-binding protein/CRF-R2 receptor complex | actives 0.59% (n = 350,000) | HEK293 CRF-R2/CRF-BP, CRF-induced calcium fluorescence | inhibition, % at 11.8 µM | AID 588475;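 active = inhibition of the ligand-induced calcium signal above about 50% at the single tested concentration, limit read from the data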
CRFBP-R2 agonist: CRF-BP/CRF-R2 complex agonism. HEK293 CRF-R2/CRF-BP, calcium dye fluorescence (FLIPR); percent of saturating CRF peptide response. activation, % at 13.2 µM. actives 0.46% (n = 350,000). AID 588473;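 active = activation of at least 50%, plus an integration ratio under a set limit after plate pattern correction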;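 also: plate controls were neutral control wells without compound for no effect and CRF at EC100 for full effect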
ANO1 activ: activators or potentiators of mouse TMEM16A chloride channel. HEK293 TMEM16A/YFP-H148Q/I152L, iodide quench fluorescence; hits give low values. B-score at 10 µM. actives 0.3% (n = 340,000). AID 623877;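 active = fluorescence-ratio B-score plate-corrected deviation score at least 3 library SD below zero, with starting fluorescence score within 5 deviations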;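 also: channel opened by trigger with iodide after compound preincubation; score built on the fluorescence ratio of max minus min over baseline; more negative score means more quench and so TMEM16A activation or potentiation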
Starred values were filed as active, the others as inactive; i = inactive; · = not tested or not shown.

SMILES | TMEM16A inh | GRIN3A LBD mod | MPTP block | CRFR2-BP antag | CRFBP-R2 agonist | ANO1 activ
COc1cccc(NC(=O)/C=C/c2ccccc2[N+](=O)[O-])c1 | i | 26.8* | 2.0 | 2.3 | -0.7 | i
Cc1cc(S(=O)(=O)N2CCOCC2)ccc1OCC(=O)Nc1ccc(F)c(Cl)c1 | i | 44.4* | 0.8 | -12.3 | 2.0 | i
Cc1ccc(NC(=O)/C=C/c2cccc(C(F)(F)F)c2)cc1 | i | 24.6* | 17.0 | 10.1 | -1.9 | i
Cc1ccc(OCC(=O)N(Cc2cccc(Cl)c2)C2CCS(=O)(=O)C2)cc1C (stereo unspecified) | i | 2.2 | -0.1 | 0.4 | 0.0 | -40.1*
COC(=O)Cc1ccc(NC(=O)c2ccc3c(c2)C(=O)N(CC2CCCO2)C3=O)cc1 (stereo unspecified) | i | 1.1 | -2.2 | 17.9 | -3.1 | i
Cc1ccc(NS(=O)(=O)c2cc(C(=O)Nc3cccc([N+](=O)[O-])c3)ccc2C)cc1 | i | 21.2* | 38.5 | -10.6 | -0.5 | i
CCCN1C(=O)/C(=C/c2c(NCCCOC(C)C)nc3c(C)cccn3c2=O)SC1=S | i | -1.4 | 4.4 | -232.6 | 190.9* | i
Cc1nc(-c2c(C(F)(F)F)noc2-c2ccc(O)cc2O)cs1 | i | 1.5 | 0.4 | 54.2* | -8.1 | i
CCN(CC)S(=O)(=O)c1cc(-c2nnc(-c3ccc(Br)cc3)o2)ccc1Br | i | 2.8 | 0.9 | 5.1 | 3.4 | i
COc1cc(C)ccc1OCC(=O)OCC(=O)c1[nH]c(C)c(C(C)=O)c1C | · | 1.1 | -0.2 | 1.0 | -0.6 | i
COc1ccccc1CNC(=O)CN1C(=O)NC2(CCCCCCC2)C1=O | · | -7.3 | -0.6 | 5.2 | -4.0 | i
CCCNC(=O)c1ccccc1NS(=O)(=O)c1ccc(OC)c(OC)c1 | i | 1.4 | 1.6 | -0.5 | 0.0 | i
COc1ccc(O)c(C(=O)c2cnc3c(c2)c(C)nn3CCO)c1 | i | -0.7 | 0.3 | 12.3 | 0.1 | i
CCN(Cc1ccccc1)C(=O)COc1cc(=O)n(CC)c2ccccc12 | i | -0.3 | 1.3 | -6.5 | 0.0 | i
CC1(C)C(=O)Nc2ccccc2N1C(=O)COC(=O)c1ccc(NC(N)=O)cc1 | · | -4.9 | -0.1 | -10.2 | 0.8 | i
CC(=O)c1cc(C#N)c(NCc2cc(-c3ccccc3)no2)nc1C | i | -0.7 | -2.0 | -6.4 | 1.2 | i
CCCc1cc(C(N)=S)ccn1 | i | 11.5* | 2.0 | 6.0 | 1.2 | i
O=C(NC1=NCCS1)c1ccc(Cl)c(S(=O)(=O)N2CCCCC2)c1 | i | -1.5 | 3.0 | 1.8 | -1.4 | i
COC(=O)Cn1cnc2c(oc3ccccc32)c1=O | i | 0.3 | 1.2 | -0.1 | 0.7 | i
O=C(COC(=O)C1=COCCO1)Nc1cccc(S(=O)(=O)N2CCOCC2)c1 | i | 11.1* | -0.5 | -1.7 | 0.2 | i
O=c1c2ccccc2oc2ccc(-c3ccc4cc[nH]c4c3)cc12 | · | 26.0* | 0.1 | -5.4 | -1.0 | i
CC1(C)CC(=O)C2=C(C1)NC(SCC(N)=O)=C(C#N)C21CCCCC1 | i | 16.4* | -0.5 | 5.1 | 0.3 | i
COc1ccc(Cl)cc1NC(=O)C/C(C)=N/NC(=O)COc1ccc(C)cc1 | i | -0.7 | 0.6 | 9.8 | -1.8 | i
Cc1nn2c3ccccc3n(Cc3ccccc3)c2nc1=O | i | 0.8 | 0.6 | -2.1 | 0.4 | -20.4*
O=C(COC(=O)c1ccc2ncsc2c1)Nc1cccc(Cl)c1 | · | -2.2 | -0.5 | -6.1 | -0.3 | i
SMILES | TMEM16A inh | GRIN3A LBD mod | MPTP block | CRFR2-BP antag | CRFBP-R2 agonist | ANO1 activ
O=C(c1cc2c(s1)-c1ccccc1OC2)N1CCCC1 | i | -0.6 | 0.0 | 11.4 | -0.6 | i
CCOC(=O)/C(C#N)=C\c1cn(C)c2ccccc12 | i | 8.1 | 0.1 | 17.2 | -1.4 | i
NC(=O)c1ncn([C@@H]2O[C@H](CNCc3ccccc3C#Cc3ccccc3)[C@@H](O)[C@H]2O)n1 | · | 11.3* | 0.6 | -4.2 | 2.2 | ·
O=C(O)c1ccccc1C(=O)Nc1n[nH]c(=S)s1 | i | 14.2* | 0.6 | -7.7 | -1.4 | i
Cc1ccc(SCC(=O)OCC(=O)N(C)CC(=O)Nc2ccccc2Cl)cc1C | i | 1.6 | 0.9 | -9.2 | -0.9 | i
CC(=O)N1CCc2cc(C(=O)CN3CCCCC3)ccc21 | i | 12.8* | -1.5 | -3.7 | 1.5 | i
N#CCCN(Cc1cccnc1)CN1C(=O)c2ccccc2C1=O | · | · | 0.7 | -2.1 | -2.7 | ·
Cc1cc(OCc2cc(C(=O)N3CCCCCC3)no2)cc(C)c1Cl | i | 11.1* | 0.5 | 6.7 | 2.9 | i
CN(C)c1cccc(C(=O)Nc2nnc(Cc3ccccc3)s2)c1 | i | -3.0 | 1.4 | -19.6 | 2.0 | i
Cc1cc(/C=C2\SC(=S)N(Cc3ccco3)C2=O)c(C)n1-c1cccnc1 | · | 3.3 | 6.9 | -35.8 | 54.8* | i
Cc1c(C(N)=O)c(-c2ccccc2)nn1-c1ccccc1 | i | -1.0 | -0.5 | 11.6 | -0.9 | i
COCCn1c(SCC(=O)NCCCN2CCCC2=O)nc2sc3c(c2c1=O)CCCC3 | · | 1.9 | -0.8 | 3.9 | -1.7 | i
Nc1ccc2nc(CCc3ccccc3)[nH]c2c1 | i | -5.7 | 1.8 | 10.8 | -0.3 | i
O=C(N/N=C/c1cccc([N+](=O)[O-])c1)c1ccc(COc2ccccc2-c2ccccc2)cc1 | i | 16.1* | 8.8 | 13.3 | 0.7 | i
Cc1nn2c(-c3ccccc3)c(-c3ccccc3)nc2[nH]c1=O | i | 20.2* | -0.5 | 19.1 | 1.4 | i
CC(Sc1ccc(S(=O)(=O)N2CCN(C)CC2)cn1)C(=O)NC1CCCCC1 (stereo unspecified) | · | -0.3 | -0.3 | -1.7 | 0.7 | i
O=C(NC(=S)Nc1ccccn1)c1ccc([N+](=O)[O-])cc1 | i | 11.1* | -0.7 | -9.5 | 0.9 | i
Cc1nc(-c2cccc(NC(=O)c3cccs3)c2)cs1 | i | 0.4 | -0.1 | -21.1 | 2.8 | i
COc1ccc(NC(=O)CN2CCCC2c2cccs2)cc1S(=O)(=O)N1CCCCC1 (stereo unspecified) | · | -0.2 | 1.3 | 64.0* | -0.8 | i
Cc1ccc(COCC(CC(C)C)N2CCN(C(=O)c3cccc(C(F)(F)F)c3)CCC2=O)cc1 (stereo unspecified) | i | -1.0 | 1.7 | 2.8 | 1.3 | -17.1*
